USP7 block: inhibitors of human USP7 deubiquitinase; inhibition, % at 20 µM; 0.3% of 47,000 active; purified USP7, Ub-rhodamine cleavage fluorescence
OTUD3 inh: blocks human OTUD3 ubiquitin-rhodamine cleavage. purified OTUD3, Ub-rhodamine fluorescence, 2 h. 0.7% of 47,000 active. inhibition, % at 25 µM. Q5T2D3
Target sequence (Q5T2D3 whole entry, looked up): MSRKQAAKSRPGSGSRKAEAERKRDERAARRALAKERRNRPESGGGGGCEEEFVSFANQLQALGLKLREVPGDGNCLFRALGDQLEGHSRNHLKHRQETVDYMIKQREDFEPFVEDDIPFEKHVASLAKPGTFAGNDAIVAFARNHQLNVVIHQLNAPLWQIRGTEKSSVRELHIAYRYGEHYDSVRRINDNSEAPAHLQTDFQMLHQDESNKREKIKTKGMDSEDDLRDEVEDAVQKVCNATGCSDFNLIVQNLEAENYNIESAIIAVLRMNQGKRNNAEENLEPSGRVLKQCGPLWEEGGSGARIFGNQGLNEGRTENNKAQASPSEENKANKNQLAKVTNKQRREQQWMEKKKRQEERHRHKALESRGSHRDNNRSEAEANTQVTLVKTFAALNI
UCHL1 block: human UCHL1 deubiquitinase inhibition; inhibition, % at 20 µM; P09936; 0.2% of 47,000 active; purified UCHL1, Ub-rhodamine cleavage fluorescence
Starred values were filed as active, the others as inactive. A selection: hits, their analogues and other compounds. The true share with any hit is near 1.1%. No stated cut-off is given here; in the data, active means inhibition above about 30%; inactive means the rest.

SMILES	USP7 block	OTUD3 inh	UCHL1 block
Cc1ccc([C@H](C)N2CN(C3CCN(C(=O)C4CCC4)CC3)CC2=O)cc1	0	-6	-2
Cc1ccc(N2CC(c3nc4ccccc4n3CCOc3cccc(C)c3)CC2=O)cc1 (stereo not given)	32*	12	5
COc1ccc(NC(=O)C2[C@@H]3C(=O)N(c4ccc5c(c4)OCO5)C(=O)[C@@H]3[C@H]3c4ccccc4C=CN23)cc1 (stereo not given in full)	-86	-39	-157
COc1ccc(S(=O)(=O)N[C@H]2C[C@H]3CN(C)c4ccccc4CN3C2)cc1OC	-2	-19	-4
CC(C)NC(=O)N1C[C@H]2Cc3c(c(-c4cccc(F)c4)nn3C)[C@H]2C1	2	7	2
CCOC(=O)C1CCCN(Cc2cc(=O)oc3cc(C)c(C(C)C)cc23)C1 (stereo not given)	6	0	2
COc1c(O)cc(CC(=O)O)c(C(C)=O)c1O	-29	78*	50*
Cc1ccc2[nH]cc(S(=O)(=O)c3ccc(C)c(F)c3)c(=O)c2c1	20	-3	4
CS(=O)(=O)N1CCN(c2ccccc2NC(=O)COc2ccc(Br)cc2)CC1	63*	0	9
O=C1C(O)=C(c2ccc(O)cc2)C(=O)C(O)=C1c1ccccc1	-66	33*	0
Cc1ccc(C)c(S(=O)(=O)N2CCN(c3ccc4nnc(-c5ccco5)n4n3)CC2)c1	37*	23	45*
CC(C)OCCCN1C(=O)C2C(C(=O)Nc3ccc(Oc4ccccc4)cc3)C3C=CC2(O3)C1C(=O)NC1CCCCC1 (stereo not given)	-15	33*	3
CCOc1cccc(-c2noc(-c3nn(-c4ccccc4)ccc3=O)n2)c1	21	40*	7
c1cc(-c2ccsc2)[nH]n1	5	8	1
Cc1sc2nc(-c3cccnc3)nc(NCCCN3CCOCC3)c2c1C	-11	-2	4
CCc1noc(-c2ccn3c(CC(=O)Nc4ccccc4C)nnc3c2)n1	9	10	1
CC1=CN2C(=N)/C(=C/c3cn(Cc4ccc(Cl)cc4)c4ccccc34)C(=O)N=C2S1	-137	-189	-38
Cc1ccc(C2=Nc3ccccc3N(CC(=O)Nc3cccc(C)c3C)C(=O)C2)cc1C	12	31*	2
CO/C1=C\C(C)=C/[C@@H](C)[C@@H](O)[C@@H](C)C/C(C)=C/C=C/[C@H](OC)[C@@H]([C@@H](C)[C@@H](O)[C@H](C)[C@@]2(O)C[C@@H](OC(=O)/C=C/C(N)=O)[C@H](C)[C@@H](C(C)C)O2)OC1=O	16	22	1
Cc1cc(NC(=O)Cn2c(=O)n(CC3CCC(C(=O)NCCc4ccccc4)CC3)c(=O)c3ccccc32)n[nH]1 (stereo not given)	14	36*	1
Cc1ccc(CN2CN(C3CCN(C(=O)c4ccco4)CC3)CC2=O)cc1	-4	-10	0
CCCC(=O)Nc1ccc(-n2cnc(C(=O)N3CCCCC3)c2)nc1	2	11	1
Cc1cccc(C(=O)N2CCN(c3oc(-c4ccccc4Cl)nc3C#N)CC2)c1	2	-2	2
O=C1N[C@H]2OCCC[C@H]2[C@H](C2CCN(Cc3ccccc3)CC2)N1	3	-6	0
COC(=O)CSc1nc2ccccc2c(=N)n1-c1ccc(Cl)cc1	8	12	9
SMILES	USP7 block	OTUD3 inh	UCHL1 block
COc1ccc(-c2csc(-c3cc4c([nH]c3=O)CC(c3ccco3)CC4=O)n2)cc1 (stereo not given)	-34	3	-36
C[C@@H]1CC[C@H]2C(C)(C)[C@H](O)[C@@H](O)C[C@]2(C)[C@@]12Cc1c(O)cc3c(c1O2)CNC3=O	7	-1	3
CC(=O)O[C@@H](C/C=C(\C)C(=O)O)[C@@H](C)[C@H]1C[C@H](OC(C)=O)[C@@]2(C)C3=CC[C@H]4C(C)(C)[C@H](OC(C)=O)CC[C@]4(C)C3=CC[C@]12C	93*	92*	57*
Cc1cc(C)cc(N(CCC(=O)Nc2ccc(N3CCOCC3)cc2)S(=O)(=O)c2ccc(Cl)cc2)c1	9	35*	4
COc1ccc(N2CCN(CCNC(=O)CCc3nnc4n(CCc5ccccc5)c(=O)c5ccccc5n34)CC2)cc1	0	-1	-4
CCN1C(=O)CC[C@]2(CNS(=O)(=O)c3c(C)noc3C)CCC[C@@H]12	2	-6	0
Cc1ccc(Cl)cc1NC(=O)Cn1c(=O)n(CCC(=O)NCc2ccco2)c(=O)c2ccccc21	-10	15	5
CCOc1cc(N2CCOCC2)c(OCC)cc1NC(=O)CCc1c[nH]c2ccccc12	0	2	3
O=C(Nc1ccc2c(c1)OCCO2)Nc1ccccc1OCc1cc(=O)n2ccccc2n1	0	-5	1
Cc1ccccc1C(=O)NCCn1cc(SCC(=O)Nc2ccc3c(c2)OCCO3)c2ccccc21	7	44*	4
O=C(O)c1nccnc1C(=O)N1CCc2ccccc2C1	-12	22	6
Cc1cccc(CNC(=O)Cn2cc(-c3nnc(C)o3)c3ccccc32)c1	4	21	2
Cc1nc(-c2ccc3c(c2)nnn3CCN2CCOCC2)no1	4	41*	0
COc1ccc2c(C)c(CC(=O)N3CCC[C@H]3C(=O)O)c(=O)oc2c1C	-154	32*	2
C[C@@H](NC(=O)C1CCCCC1)c1nc2cc(-c3ccccc3F)ncn2n1	6	3	2
CC(C)OCCCn1c(=O)c2ccccc2n2c(CCC(=O)NCc3ccccn3)nnc12	0	-1	1
CC1OC2CC(=O)OC2C2=C1C(=O)c1c(O)cccc1C2=O (stereo not given)	-57	45*	25
CC(=O)Nc1ccc(-c2ccc(CO)o2)c(C)c1	0	-1	-2
C=C1C(=O)O[C@@H]2C(=O)O[C@@H](CCCCCCCC)[C@H]12	6	-2	4
COc1ccc(OC)c(CNCCCN2CCOCC2)c1	7	-5	-4
COc1ccc(C(O)c2ncc(-c3ccc4ccccc4c3)[nH]2)cc1 (stereo not given)	2	9	1
CN(C)S(=O)(=O)N1CCc2nc3ccccc3n2C(Cc2ccccc2)C1 (stereo not given)	0	-9	-2
CC(C)CC[C@H]1O[C@@H](CC(=O)O)Cc2cc3c(c(O)c21)C(=O)c1sc(=O)n(C)c1C3=O	-63	70*	25
CC(C)c1noc(-c2ccc(-n3cnc(C(=O)N4CCOCC4)c3)nc2)n1	5	11	1
O=C(Cn1c(=O)n(Cc2ccccc2)c(=O)c2ncccc21)NCc1ccccc1Cl	33*	-6	9
O=C(C1CCC1)N1C2CCC(O)(CC2)C1CN1CCOCC1 (stereo not given)	4	0	0
COc1ccc2c(CCN=C(NC(C)=O)Nc3nc(C)cc(C)n3)c[nH]c2c1	34*	2	2
Cc1ccc(-n2ncc(C(=O)NCc3cccc(Cl)c3)c2C2CCNCC2)cc1Cl	-1	16	3
Cc1c(O)ccc2c(=O)c(-c3cc4ccccc4o3)coc12	4	6	3
Cc1ccc(NC(=O)Cc2nnc3cc(-c4nc(C)no4)ccn23)cc1	39*	30*	6

Assay outcomes deposited in PubChem BioAssay by Buhrlage Lab, Dana-Farber Cancer Institute and Novartis Institutes for BioMedical Research (Cambridge, Mass).
